Screening data (PubChem)
Compounds with a hit are over-represented: about 4% of the library has one in this group of screens.
TIM10 inh = growth inhibitors of TIM10 yeast strain; inhibition, % at 10 µM; AID 463195; S. cerevisiae TIM10 strain growth, BacTiter-Glo luminescence, 24 h; actives 1.4% (n = 330,000);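 active = inhibition of 40% or more at the single tested concentration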;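 also: wild-type TIM10 isogenic control strain grown at permissive 25 °C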
tim10-1 inh = growth inhibitors of tim10-1 mutant yeast. S. cerevisiae tim10-1 ts strain growth, BacTiter-Glo, 24 h. inhibition, % at 20 µM. actives 2.2% (n = 330,000). AID 463190;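 active = inhibition of at least 40%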;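 also: mutant grown at 25 °C; 0% = DMSO wells with yeast and 100% = wells holding no yeast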
tim23-1 inh = tim23-1 yeast growth inhibition. S. cerevisiae tim23-1 growth, BacTiter-Glo luminescence, 24 h. inhibition, % at 20 µM. actives 1.3% (n = 330,000). AID 463212;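 active = growth inhibition of the mutant yeast at or above 50%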;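 also: temperature-sensitive mutant grown at 25 °C; plate controls were DMSO-treated mutant yeast for no effect and medium wells lacking yeast for full effect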
NALP1 inh = NALP1 inhibition. S. cerevisiae NALP1/ASC/caspase-1 growth, X-gal OD620, 72 h. inhibition, % at 10 µM. actives 0.61% (n = 280,000); in the data active = inhibition mostly above about 24%, no sharp cut-off; inactive = mostly below about 32%
NLRP3 yeast inh = blocks the NALP3 inflammasome reconstituted in yeast; AID 2825; inhibition, % at 10 µM; actives 0.39% (n = 330,000); Yeast reconstituted NLRP3/ASC/caspase-1, beta-gal luminescence, 24 h;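 active = inhibition of 50% or more; inactive = inhibition below 50%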;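 also: plate controls were induced DMSO wells for no effect and uninduced yeast grown without galactose for full effect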
NALP3 yeast conf = NALP3 inhibition confirmation in yeast; shares compounds with NLRP3 yeast inh; yeast expressing human NALP3, luminescence; inhibition, % at 10 µM; actives 81% (n = 1,300); AID 435006; in the data active = inhibition above about 48%
Casp1-ASC yeast = caspase-1-ASC yeast counter-screen hit | yeast expressing Caspase-1-ASC, luminescence counter screen | inhibition, % at 10 µM | actives 66% (n = 1,000) | shares compounds with NLRP3 yeast inh
NALP3 yeast rt = confirmation retest of NALP3 inhibitors in yeast; shares compounds with NLRP3 yeast inh; yeast expressing human NALP3, luminescence read-out; inhibition, % at 10 µM; actives 53% (n = 1,000)
tim10-1 confirm = tim10-1 yeast growth inhibition, confirmed; shares compounds with tim10-1 inh; S. cerevisiae tim10-1 ts strain growth, BacTiter-Glo, 24 h; inhibition, % at 20 µM; actives 56% (n = 7,400); AID 463213;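 active = inhibition of yeast growth at or above a set limit in either of two repeat tests at 20 µM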;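 also: tim10-1 mutant grown at permissive 25 °C to find synthetic lethal compounds; 0% = DMSO yeast wells and 100% = medium wells without yeast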
TIM10 conf = TIM10 yeast growth inhibition, confirmed; actives 63% (n = 4,600); S. cerevisiae tim10 strain growth, BacTiter-Glo luminescence, 24 h; inhibition, % at 10 µM; shares compounds with TIM10 inh;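 active = inhibition of yeast growth at or above a set limit in either of two replicates at 10 µM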;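 also: this counterscreen used the strain with wild-type TIM10; 0% = yeast with DMSO and 100% = medium wells lacking yeast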
tim23-1 confirm = confirmation of tim23-1 mutant yeast growth inhibitors; shares compounds with tim23-1 inh; S. cerevisiae tim23-1 growth, BacTiter-Glo luminescence, 24 h; inhibition, % at 20 µM; actives 83% (n = 4,400); AID 463218;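 active = inhibition above about 39% in either of two replicate wells at 20 µM, limit read from the data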;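 also: temperature-sensitive tim23-1 mutant grown at 25 °C; 0% = DMSO wells with yeast and 100% = medium wells without yeast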
Numbers without * were called inactive; x = not tested or not shown. Rule as the data show it, unless noted: active = inhibition above about 50%; inactive = the rest.

SMILES	TIM10 inh	tim10-1 inh	tim23-1 inh	NALP1 inh	NLRP3 yeast inh	tim10-1 confirm	others
CC(C)OCCCNC(=O)c1c(N)n(CC2CCCO2)c2nc3ccccc3nc12 (stereo unspecified)	18	29	30	15	-5	x
CN1C(=O)C(=Cc2c(OCc3cnc(Cl)s3)ccc3ccccc23)C(=O)N(C)C1=O	46*	22	75*	2	59*	x	NALP3 yeast conf=58*;Casp1-ASC yeast=72*;NALP3 yeast rt=62*;TIM10 conf=53*;tim23-1 confirm=81*
CCS(=O)(=O)NC(C)c1nnc2n1-c1ccc(Br)cc1C(c1ccccc1Cl)=NC2 (stereo unspecified)	11	-17	7	x	8	x
Cc1c(-c2cccc(Cl)c2)nc2ccccc2c1C(=O)N1CCC2(CC1)OCCO2	23	26	28	19	77*	x	NALP3 yeast conf=45;Casp1-ASC yeast=21;NALP3 yeast rt=13
COc1cccc(N2C(=O)NC(=O)/C(=C/c3ccc4c(c3)Cc3ccccc3-4)C2=O)c1	4	19	31	-10	19	x
COc1ccc(C[C@H]2NC[C@H](O)[C@H]2OC(C)=O)cc1	75*	73*	36	x	98*	69*	NALP3 yeast conf=99*;TIM10 conf=81*
CC(=O)c1cccc(OCC(=O)N2CCN(CC(=O)Nc3cccc(F)c3)CC2)c1	-9	-2	5	x	1	x
Cc1cc(O)c2c(c1)C(=O)C13C(=C2O)C(=O)[C@H]2[C@@H](O)[C@@H]1[C@H]1[C@H](O)[C@@H]3C(=O)C3=C(O)c4c(O)cc(C)cc4C(=O)C312 (stereo partly specified)	-15	-18	-10	x	21	x
O=c1oc2ccccc2c(O)c1[C@H]1c2ccc(O)cc2Oc2c1c(=O)oc1ccccc21	69*	53*	57*	x	79*	58*	NALP3 yeast conf=85*;Casp1-ASC yeast=87*;NALP3 yeast rt=78*;TIM10 conf=59*;tim23-1 confirm=48*
CN(C)C(Cc1ccccc1)C(=O)c1ccc(-c2ccccc2)cc1 (stereo unspecified)	-18	29	22	27	56*	x	NALP3 yeast conf=67*;Casp1-ASC yeast=55*;NALP3 yeast rt=62*
Cn1cc(C(O)CN2CCCCC2)c2ccccc21 (stereo unspecified)	5	-8	0	18	10	x
C[C@]12CCC3C(CC[C@H]4C[C@H](O)CC[C@]34C)C1C[C@@H](CCCCl)[C@@H]2O (stereo partly specified)	12	5	42	x	57*	x	NALP3 yeast conf=62*
CN(C)C(Cc1ccc(C#N)cc1)C(=O)c1ccccc1 (stereo unspecified)	-7	35	13	35	8	x
Oc1c(Cl)c(Cl)c(Cl)c(Cl)c1Cl	39	47*	39	x	40	31*
COc1ccc2c(c1)CC1(CN2C)C(=O)NC(=O)N(CCc2ccccc2)C1=O (stereo unspecified)	-11	3	22	-1	24	x
COc1ccc2c3c1OC1C(=O)CC[C@@]4(O)[C@@H](C2)N(CC2CC2)CC[C@]314 (stereo partly specified)	5	-2	0	x	-2	x
CCCc1nc2ccccc2c(=O)n1-c1ccc(OC)cc1	6	7	0	10	8	x
C[C@H]1C[C@@H](C)C(=O)[C@@H]([C@H](O)CC2CC(=O)NC(=O)C2)C1	72*	58*	77*	100*	98*	23	NALP3 yeast conf=99*;Casp1-ASC yeast=100*;NALP3 yeast rt=99*;TIM10 conf=63*;tim23-1 confirm=-10
COC(=O)C(O)(c1ccc(NC(=S)NC(=O)c2ccc(Cl)cc2Cl)c(C)c1)C(F)(F)F (stereo unspecified)	23	53*	59*	16	18	37*	tim23-1 confirm=58*
Cc1noc(C)c1CC(=O)N1CCCC(N2CCN(c3ccccc3F)CC2)C1 (stereo unspecified)	8	-3	9	16	10	x
CCCCC1(CCCC)C(=O)NC(=Nc2cccc(C)c2)NC1=O	10	40*	30	2	22	26
O=C1CC(N2CC=C(c3ccc(F)cc3)CC2)C(=O)N1c1ccc(F)cc1 (stereo unspecified)	20	43*	40	-4	11	26
